Bioassay records as filed in PubChem.
B2AR ag – activates human beta-2 adrenergic receptor causing internalization. P07550. Am2.2-beta2AR cells, FAP receptor internalization, flow cytometry. response, % (no concentration beside the values). 340,000 tested, 0.43% active. AID 504454;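 active = response above a set limit, near 3 SD of response in nonfluorescent compounds, cut at about 42% in these data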
PP1 counter – counter-screen for PP5 inhibitors: inhibitors of human PP1-alpha; P62136; purified PP1alpha, OMFP fluorescence; inhibition, % at 6.7 µM; 320,000 tested, 0.9% active; AID 2235;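 active = inhibition above the mean inhibition of all tested compounds plus 3 SD, computed separately for each screening campaign, cut at about 15% in these data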
Target sequence (P62136 whole entry, looked up): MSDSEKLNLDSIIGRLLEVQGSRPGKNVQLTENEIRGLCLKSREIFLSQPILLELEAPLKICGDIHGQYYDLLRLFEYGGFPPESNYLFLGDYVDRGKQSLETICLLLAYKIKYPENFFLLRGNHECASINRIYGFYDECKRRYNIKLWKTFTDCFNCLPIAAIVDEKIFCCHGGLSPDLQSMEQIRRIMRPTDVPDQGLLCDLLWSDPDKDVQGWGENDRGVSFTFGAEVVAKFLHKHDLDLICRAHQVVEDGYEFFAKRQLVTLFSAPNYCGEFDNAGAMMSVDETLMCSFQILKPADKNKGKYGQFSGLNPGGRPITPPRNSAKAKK
NadD block – blocks S. aureus nicotinate mononucleotide adenylyltransferase. inhibition, % at 20 µM. AID 602399. purified NadD enzyme, colorimetric absorbance read-out. 360,000 tested, 0.78% active; in the data active = inhibition above about 26%
Granule exo inh – blocks lytic granule exocytosis; TALL-104 LAMP-1 surface exposure, flow cytometry; cells stimulated with thapsigargin and PMA; inhibition, % at 10 µM; 360,000 tested, 0.66% active;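 active = inhibition above about 55%, limit read from the data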
GRK2 aptamer HTS – human GRK2 inhibition via aptamer displacement; P25098; bead flow cytometry, FAM-aptamer displacement from GRK2; inhibition of aptamer binding, % at 10 µM; 330,000 tested, 0.59% active; AID 488847;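 active = inhibition of aptamer binding above 40%, roughly 3 SD of noise, on plates passing a quality check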;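 note: median bead fluorescence of bound FAM aptamer so fluorescent compounds give negative values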
Hits are given with their value; 0 = inactive; - = no result shown. An excerpt weighted towards active compounds, which were near 2.9% of everything screened.

SMILES	B2AR ag	PP1 counter	NadD block	Granule exo inh	GRK2 aptamer HTS
CCO[C@H]1OC(C(=O)N2CCOCC2)=C[C@@H](C2CC2)[C@@H]1CCCO	0	0	0	0	0
CS(=O)(=O)N1CCN(c2ccc(NC(=O)C(c3ccccc3)c3ccccc3)cc2)CC1	0	0	0	0	0
CC(=O)Nc1cc(OC(C)=O)c2nonc2c1OC(C)=O	0	60	0	0	0
CCOC(=O)COc1ccc2ccccc2c1/C=C/[N+](=O)[O-]	43.8	0	0	0	0
O=[N+]([O-])c1ccc(N/N=C\c2cccn2-c2ccccc2)nc1	0	0	0	56.9	0
O=c1oc(Cl)c(Cl)c2ccccc12	62	0	0	0	0
CNc1ncnc2c1ncn2[C@H]1CN(Cc2ccc3c(c2)OCO3)C[C@@H](CO)O1	-	-	0	0	-
Nc1nc2c(nc(SCc3ccccc3Br)n2C2OC(CO)C(O)C2O)c(=O)[nH]1 (configuration not stated)	0	0	0	0	0
O=C1OC(Cc2ccccc2)(c2ccccc2)c2ccccc21 (configuration not stated)	-	-	0	0	-
CC(=O)Nc1ccc(C=NN=C2c3ccccc3-c3ccccc32)cc1	92	-	0	0	-
O=C(CN1C(=O)CSc2ccc(S(=O)(=O)N3CCCCC3)cc21)NCc1ccccc1	0	0	0	0	0
CCN1/C(=C/C=C/c2oc3ccc(-c4ccccc4)cc3[n+]2CC)Oc2ccc(-c3ccccc3)cc21	-	0	43.7	0	0
COc1ccc(C(=O)O/N=C2\C(=O)N(C)c3ccccc32)cc1	0	0	0	66	0
COc1ccccc1CCNC(C)CCc1ccc(O)cc1 (configuration not stated)	0	0	0	0	0
CCOc1cc(OCC)cc(C(=O)NCCN2CCC(n3c(=O)[nH]c4ccccc43)CC2)c1	-	-	0	0	-
CCc1c(C)nc(SCC(=O)Nc2ccc3c(c2)OCCO3)[nH]c1=O	0	0	0	0	0
COC1=C(Br)C(=O)c2nc(C)ccc2C1=O	-	-	0	98	-
O=C1C=C(Nc2ccc(Cl)cc2)CC(c2ccc(Cl)cc2)C1 (configuration not stated)	0	0	0	0	0
O=C(O)CC(C(=O)O)N1C(=O)/C(=C/C=C/c2ccco2)SC1=S (configuration not stated)	0	0	0	0	100
COc1ccc(/C=N/NC(=O)c2cc3c(OC)ccc(OC)c3[nH]2)cc1O	0	0	0	62	0
C#CCOCCOCCOCCNc1nc(N2CCN(C(=O)[C@H](CCC(=O)O)n3cc([C@@H](N)CCCCN)nn3)CC2)nc(N2CCN(C(=O)[C@H](CCCCN)n3cc([C@@H](N)CC(N)=O)nn3)CC2)n1	0	-	0	59	0
CC1=NOC(=O)/C1=C\c1ccc(-c2ccccc2Br)o1	0	-	0	92.4	-
C=C1C(=O)C23CCC4C(C)(C(=O)OC)CCCC4(C)C2CCC1(O)C3 (configuration not stated)	96	-	0	0	-
O=C(CCl)Nc1nc(-c2ccco2)c(-c2ccco2)s1	0	0	0	0	0
CN(CC(=O)Nc1ccc(N2CCOCC2)cc1)CC(=O)Nc1ccc([N+](=O)[O-])cc1Br	0	0	0	0	0
SMILES	B2AR ag	PP1 counter	NadD block	Granule exo inh	GRK2 aptamer HTS
Cc1cc(C)nc(/N=C2\NC(=O)CC(C(=O)O)N2c2ccc(F)c(Cl)c2)n1 (configuration not stated)	-	0	-	-	0
COc1cc(CCC(=O)OCC(=O)N2CCc3ccccc32)cc(OC)c1OC	0	17	0	0	0
C#CCOCCOCCOCCNc1nc(N2CCN(C(=O)[C@H](Cc3cc4ccccc4[nH]3)n3cc([C@@H](N)Cc4ccc(O)cc4)nn3)CC2)nc(N2CCN(C(=O)[C@H](Cc3cc4ccccc4[nH]3)n3cc([C@@H](N)CC(C)C)nn3)CC2)n1	73	-	-	-	-
COc1cn(-c2ccccc2)nc1C(=O)OCC(=O)Nc1ccc(C)c(C)c1	0	0	0	0	0
CSc1nc(N(CCO)CCO)c2sc3nc(-c4ccco4)c4c(c3c2n1)CCC4	0	-	80	0	-
Nn1c(SCC(=O)NC(=O)NCc2ccco2)nnc1-c1ccc(OC(F)F)cc1	0	0	0	0	0
Cc1cccc(N2C(=O)C(O)=C(C(=O)c3cccs3)C2c2ccccc2)n1 (configuration not stated)	0	0	0	0	0
C/C(=N\NC(=O)c1nnn(-c2nonc2N)c1CN1CCc2ccccc21)c1ccccc1O	0	0	42	0	0
Cc1cc(-n2c(C)cc(C(=O)CCl)c2C)no1	65	0	0	0	0
Cc1ccc(/C(O)=C2/C(=O)C(=O)N(c3ccccn3)C2c2ccc([N+](=O)[O-])cc2)cc1 (configuration not stated)	0	15.7	0	0	0
CCc1nc2c(OCc3ccccc3)cccn2c1N(C)C(=O)c1ccc2c(c1)OCO2	-	-	0	0	-
O=c1[nH]nnc2cc(Cl)ccc12	0	-	0	0	-
COc1cc(CN2CCC(C(=O)N3CCN(c4ccccc4F)CC3)CC2)cc(OC)c1OC	0	0	0	0	0
COc1cc2nc(Nc3cccc(F)c3)nc(N)c2cc1OC	0	0	0	62	0
Cc1ccc(C(=O)Oc2ccc(/C=C3\C(=N)N4N=C(N5CCOCC5)SC4=NC3=O)cc2)cc1	0	0	40	0	0
NNC(=O)c1ccc(CSc2n[nH]c(=O)[nH]c2=O)cc1	0	16	0	0	0
C#CCOCCOCCOCCNc1nc(N2CCN(C(=O)[C@H](Cc3ccc(O)cc3)n3cc([C@@H](N)C(C)CC)nn3)CC2)nc(N2CCN(C(=O)[C@H](Cc3cc4ccccc4[nH]3)n3cc([C@@H](N)C(C)CC)nn3)CC2)n1 (some centres not stated)	58	17	34	0	0
COC(=O)CSc1nc(SC)nc2c1sc1nc(-c3ccco3)c3c(c12)CC(C)(C)OC3	0	-	0	0	-
O=C(Cc1csc(N2CCOCC2)n1)N/N=C/c1ccc(O)c(O)c1O	46	-	0	0	-
COc1ccc(/C=N/NC(=O)c2cccc(S(=O)(=O)N3CCCC3)c2)cc1O	0	0	0	0	0
Cn1c2ccccc2c2ccc3c(c21)C(=O)C=CC3=O	76	-	0	106	-
O=C1/C(=C/c2ccc(F)cc2)SC(=S)N1CC(=O)N1CCCCC1c1cccnc1 (configuration not stated)	0	16	0	0	0
Cn1ncc(Br)c1C(=O)NC12CC3CC(CC(C3)C1)C2	0	0	0	0	0
COc1ccc(Cl)cc1NC(=O)c1[nH]c(C)c(C(C)=O)c1C	0	17	0	0	0
COc1cc(/C=C(\C#N)c2nc3ccccc3[nH]2)ccc1OC(=O)c1ccco1	0	0	0	0	0
SMILES	B2AR ag	PP1 counter	NadD block	Granule exo inh	GRK2 aptamer HTS
O=C1C=CC(=O)c2c(O)c(N3CCN(CCOCCO)CC3)c(Br)c(O)c21	66.5	-	62.1	62.0	-
COCCNC(=S)N1CCC(NC(=O)c2ccco2)CC1	0	0	0	0	0
CCOC(=O)CN1C(=O)C2(OCCCO2)c2ccccc21	0	0	0	0	0
CCC[C@@H]1C=C(C(=O)OCC)[C@H](c2ccccc2)N1S(=O)(=O)c1ccc(C)cc1	-	-	0	0	-
COCC(=O)O[C@]1(CCN(C)CCCc2nc3ccccc3[nH]2)CCc2cc(F)ccc2[C@@H]1C(C)C	0	0	0	63	0
COc1cc(/C=C(\C#N)C(=O)Nc2ccc(C(=O)O)cc2)ccc1OC(=O)c1cccc(F)c1	0	0	0	0	42.0
Nc1nc2nc(SCC(=O)N3CCCc4ccccc43)[nH]c2c(=O)[nH]1	-	15	-	-	0
